A selection: hits, their analogues and other compounds. The true share with any hit is near 1.2%.
RGS4-Gao reg – human RGS4-Galphao interaction regulation; binding response (% of control), % at 10 µM; hit rate 0.33% among 220,000; P09471; AID 1415; Multiplexed bead flow cytometry, RGS4-Galphao binding; actives lie on both sides; in the data active = binding response below about 49% or above about 150%; inactive = in between;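 note: fluorescent Galphao activated with aluminum fluoride binding bead-coupled RGS4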
Target sequence (P09471 whole entry, looked up): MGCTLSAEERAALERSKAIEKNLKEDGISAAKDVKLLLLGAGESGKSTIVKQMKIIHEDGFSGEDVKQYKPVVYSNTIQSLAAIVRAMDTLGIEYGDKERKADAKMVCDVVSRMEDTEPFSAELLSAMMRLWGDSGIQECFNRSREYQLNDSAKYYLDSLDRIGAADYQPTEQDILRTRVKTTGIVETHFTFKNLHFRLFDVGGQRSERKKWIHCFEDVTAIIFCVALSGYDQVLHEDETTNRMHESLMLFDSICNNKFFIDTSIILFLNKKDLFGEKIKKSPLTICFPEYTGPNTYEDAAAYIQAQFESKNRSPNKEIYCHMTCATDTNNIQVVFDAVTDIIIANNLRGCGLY
Avidin fluor – avidin bead compound fluorescence profile | Avidin beads, compound fluorescence 488/530 nm, flow cytometry; active compounds read high | fluorescence (KMESF) at 10 µM | hit rate 0.38% among 220,000; in the data active = fluorescence above about 47
RGS16-Gao – modulates binding between human RGS16 and Galphao. AID 1441. O15492+P09471. hit rate 0.38% among 220,000. binding response (% of control), % at 10 µM. bead-based flow cytometry RGS16-Galphao binding, fluorescence; actives lie on both sides;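 note: Galphao activated by GDP with aluminum fluoride before binding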
GSH fluor – GSH bead compound fluorescence profile. GSH beads flow cytometry, compound fluorescence 488/530 nm; active compounds read high. fluorescence (KMESF) at 10 µM. hit rate 0.25% among 190,000. AID 1776; in the data active = fluorescence above about 89;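 note: glutathione beads carrying GST-tagged Bcl family fusion proteins plus one bare bead set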
RGS7-Gao – human RGS7-Galphao interaction regulation; P09471; Multiplexed bead flow cytometry, RGS7-Galphao binding; actives lie on both sides; binding response (% of control), % at 10 µM; hit rate 0.35% among 220,000; in the data active = binding response below about 49% or above about 150%; inconclusive = no clear call, values can overlap the other calls; inactive = in between;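 note: fluorescent Galphao held in activated GDP-AlF4 state binding bead-coupled RGS7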
RGS8-Gao reg – regulators of human RGS8-Galphao interaction; P09471; multiplexed bead flow cytometry, RGS8-Galphao binding; actives lie on both sides; response (percent of control binding), % at 10 µM; hit rate 0.34% among 220,000; in the data active = response below about 60% or above about 140%; inactive = in between;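 note: Galphao activated as the GDP aluminium fluoride complex binding bead-coupled RGS8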
RGS-Gao – regulators of human RGS4-Galphao interaction; shares compounds with RGS16-Gao; multiplexed bead flow cytometry, RGS–Galpha-o binding; RGS4–Galpha-o binding response, % at 10 µM; hit rate 99% among 1,600; AID 1504;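 note: fluorescently labeled Galpha-o bound to GDP with aluminium fluoride binding biotinylated RGS beads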
Biotin-avidin – interferes with biotinylated probe binding to avidin beads. shares compounds with RGS16-Gao. streptavidin beads, fluorescein-biotin binding, flow cytometry. inhibition, % at 10 µM. 1,700 tested, under 10 active. AID 1783;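 active = inhibition above 50%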;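 note: median green fluorescence of gated singlet beads compared with DMSO control wells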
RGS8-Gao single – confirmation of regulators of human RGS8-Galphao interaction; shares compounds with RGS16-Gao; bead-based flow cytometry RGS8-Galphao binding, fluorescence; actives lie on both sides; binding response (% of control), % at 10 µM; hit rate 3% among 1,700; AID 1836; in the data active = binding response below about 72% or above about 130%; inactive = in between;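 note: Galphao activated as GDP AlF4 complex before binding bead RGS8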
RGS7-Gao single – confirmation of regulators of human RGS7-Galphao interaction; shares compounds with RGS16-Gao; hit rate 7.8% among 1,700; response (percent of control binding), % at 10 µM; AID 1837; bead-based flow cytometry RGS7-Galphao binding; actives lie on both sides; in the data active = response below about 75% or above about 130%; inactive = in between;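 note: fluorescent Galphao activated with GDP and aluminum fluoride binding bead-coupled RGS7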
RGS16-Gao single – confirmation of regulators of human RGS16-Galphao interaction; shares compounds with RGS16-Gao; hit rate 4% among 1,700; bead-based flow cytometry, RGS16-Galphao binding; actives lie on both sides; response (% of control binding), % at 10 µM; in the data active = response below about 74% or above about 130%; inactive = in between;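 note: Galphao activated as the GDP aluminium fluoride complex binding bead-coupled RGS16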
RGS4-Gao confirm – confirmation of regulators of human RGS4-Galphao interaction; shares compounds with RGS16-Gao; RGS4-Galphao binding, multiplexed bead flow cytometry; actives lie on both sides; binding response (% of control), % at 10 µM; hit rate 4% among 1,700; AID 1840; in the data active = binding response below about 74% or above about 130%; inactive = in between
RGS19-Gao conf – RGS19-Galphao interaction regulation, single point confirmation; shares compounds with RGS16-Gao; bead-based flow cytometry RGS19-Galphao binding; actives lie on both sides; response (percent of control binding), % at 10 µM; hit rate 5% among 1,700; AID 1841; in the data active = response below about 50% or above about 160%; inactive = in between
Target sequence (P09471 whole entry, looked up): as above
Target sequence (P49795 whole entry, looked up): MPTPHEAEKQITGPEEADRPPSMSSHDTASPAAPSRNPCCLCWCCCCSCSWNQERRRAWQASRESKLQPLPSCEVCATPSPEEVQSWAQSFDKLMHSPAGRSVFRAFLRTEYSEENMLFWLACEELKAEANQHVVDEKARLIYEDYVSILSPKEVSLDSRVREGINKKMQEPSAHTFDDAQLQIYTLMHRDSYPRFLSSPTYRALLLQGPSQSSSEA
Large screens that a line does not name were inactive (follow-up assays come after a bar, where shown); [ ] = another dose, or the depositor's remark. Unless noted, the rule behind the calls is not given here.

CCCc1nc(SCC(=O)Nc2nnc(SCC)s2)c2c(=O)n(C)c(=O)n(C)c2n1	RGS7-Gao 44, RGS8-Gao reg 59 | RGS-Gao 54
N#CCCN(Cc1cccs1)C(=O)Nc1ccccc1	RGS7-Gao inconclusive (no result: GSH fluor)
O=c1[nH]c(CSc2nc3ccccc3o2)nc2c1cnn2-c1ccccc1	GSH fluor 255
CCOC(=O)c1c(NC(=O)COC)sc(C(C)=O)c1C	none
COc1cccc(-c2nn[nH]n2)c1O	none
CCN=C1SC(CC(=O)NCC)C(=O)N1CC (stereo unspecified)	RGS4-Gao reg 259[activator], Avidin fluor 74, RGS7-Gao 213[activator] | Biotin-avidin inactive | RGS8-Gao single inactive | RGS7-Gao single inactive | RGS16-Gao single inactive | RGS4-Gao confirm inactive | RGS19-Gao conf inactive
Cc1ccc(S(=O)(=O)N2CCN(C(=O)c3cccc(F)c3)CC2)cc1	Avidin fluor 172, RGS7-Gao 264.3[activator] | RGS-Gao 124.9 | Biotin-avidin inactive | RGS8-Gao single inactive | RGS7-Gao single inactive | RGS16-Gao single inactive | RGS4-Gao confirm inactive | RGS19-Gao conf inactive
CCOC(=O)c1cc(-c2ccc(F)cc2)n(CC(=O)NC(C)CC)c1C (stereo unspecified)	none
C=CCNC(=O)c1ccc(Cn2c(=S)[nH]c3cc4c(cc3c2=O)OCO4)cc1	Avidin fluor 47
O=C1NC(=Nc2ccccc2)CS1	RGS7-Gao inconclusive (no result: GSH fluor)
Cc1ccc(C(=O)NC(=S)NCc2ccco2)cc1	none
CCNc1ccc2noc3c2c1C(=O)c1ccccc1-3	RGS4-Gao reg 46.6, RGS7-Gao 45.6, RGS8-Gao reg 55.0 | Biotin-avidin inactive | RGS8-Gao single 68.8 | RGS7-Gao single 62.9 | RGS16-Gao single 65.8 | RGS4-Gao confirm 68.8 | RGS19-Gao conf inactive
O=C(Nc1ccc(-c2nc3ccccc3[nH]2)cc1)c1ccc2c(c1)OCO2	none
COCCN1Cc2cccc(C(=O)NCc3ccc4c(c3)OCO4)c2C1=O	RGS16-Gao 20 | RGS-Gao 89 | Biotin-avidin inactive | RGS8-Gao single inactive | RGS7-Gao single inactive | RGS16-Gao single inactive | RGS4-Gao confirm inactive | RGS19-Gao conf inactive
c1ccc(Nc2c3c(nc4ncnn24)CCC3)cc1	none (no result: RGS4-Gao reg, Avidin fluor, RGS16-Gao, RGS7-Gao, RGS8-Gao reg) | Biotin-avidin inactive | RGS8-Gao single inactive | RGS7-Gao single 56 | RGS16-Gao single inactive | RGS4-Gao confirm 72 | RGS19-Gao conf inactive
COc1cccc2cc(C(C)=O)oc12	none
c1ccc(-c2csc3ncnc(NCc4ccccn4)c23)cc1	RGS4-Gao reg 153[activator], RGS7-Gao inconclusive (no result: GSH fluor) | Biotin-avidin inactive | RGS8-Gao single inactive | RGS7-Gao single inactive | RGS16-Gao single inactive | RGS4-Gao confirm inactive | RGS19-Gao conf inactive
Cc1ccc(-n2c(C)n[nH]c2=S)cc1C	none
O=S(=O)(Nc1nc2ccccc2nc1-[n+]1cccc(N=C([O-])c2ccccc2Cl)c1)c1ccccc1	RGS7-Gao inconclusive (no result: GSH fluor)
CCC1S/C(=N/N=C/c2ccco2)N(Cc2ccccc2)C1=O (stereo unspecified)	none (no result: RGS4-Gao reg, Avidin fluor, RGS16-Gao, GSH fluor, RGS7-Gao, RGS8-Gao reg) | Biotin-avidin inactive | RGS8-Gao single inactive | RGS7-Gao single inactive | RGS16-Gao single inactive | RGS4-Gao confirm inactive | RGS19-Gao conf inactive
O=C1CCCC(O)=C1C1C2=C(CCCC2=O)OC2=C1C(=O)CCC2	none
CC(C)(C)NC(=O)CSc1nc(N)c(-c2ccccc2)c(=O)[nH]1	none
O=C(C(c1ccccc1)c1ccccc1)N1CCN(CCN2C(=O)c3cccc4cccc(c34)C2=O)CC1	none (no result: RGS7-Gao) | Biotin-avidin inactive | RGS8-Gao single inactive | RGS7-Gao single inactive | RGS16-Gao single inactive | RGS4-Gao confirm inactive | RGS19-Gao conf inactive
CS(=O)(=O)N(CC(=O)Nc1cccnc1)c1ccc2c(c1)OCO2	none (no result: RGS4-Gao reg, Avidin fluor, RGS16-Gao, RGS7-Gao, RGS8-Gao reg) | Biotin-avidin inactive | RGS8-Gao single inactive | RGS7-Gao single inactive | RGS16-Gao single inactive | RGS4-Gao confirm inactive | RGS19-Gao conf inactive
CC(=O)c1ccc(S(=O)(=O)N2Cc3ccccc3CC2C(=O)O)cc1 (stereo unspecified)	RGS7-Gao inconclusive (no result: GSH fluor)
O=C(Nc1ccccc1N1CCCCC1)c1cccs1	none
Cc1cc(Br)ccc1S(=O)(=O)n1ccnc1C	none
CCc1nnc(NC(=O)CCc2ccc(C)o2)s1	RGS4-Gao reg 169.8[activator], RGS7-Gao 158.4[activator], RGS8-Gao reg 151.1[activator] | Biotin-avidin inactive | RGS8-Gao single inactive | RGS7-Gao single inactive | RGS16-Gao single inactive | RGS4-Gao confirm inactive | RGS19-Gao conf inactive
CN(C)C(=O)COC(=O)[C@H](Cc1ccccc1)NC(=O)c1ccco1	Avidin fluor 53

Screening results deposited in PubChem BioAssay by NMMLSC.
